The values that follow come from PubChem BioAssay AID493209 (National Center for Advancing Translational Sciences (NCATS), 2011).

The source made the active and inactive calls.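 The calls were made as follows: active = compounds that raised 12-lipoxygenase product formation in the cuvette follow-up test, with a fitted potency; inactive = the rest, inconclusive results apart.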

The experiment deals with Polyunsaturated fatty acid lipoxygenase ALOX12 (Homo sapiens) (UniProt P18054). The experiment can be described thus: Activators of 12-hLO (12-human lipoxygenase): 12hLO Cuvette-Based Hit Validation Assay of Followup Compounds. As to conditions: purified 12-hLO, cuvette UV 234 nm product formation. As for the experimental part: The enzyme activity of 12-hLO was determined by a direct measurement of product formation by monitoring the absorbance at 234 nm in a 2 mL cuvette. IC50 values of inhibitors were obtained by measuring the enzymatic rate at a variety of concentrations (Carroll et al, Segraves et al). This assay was used to validate active or inconclusive putative activators identified in the primary screen (see related BioAssay AIDs). Assay Provider: Holman, T.R., University of California, Santa Cruz Screening Center PI: Austin, Christopher P. Screening Center: NIH Chemical Genomics Center
Chain of Polyunsaturated fatty acid lipoxygenase ALOX12 (Homo sapiens) (P18054 whole entry, looked up): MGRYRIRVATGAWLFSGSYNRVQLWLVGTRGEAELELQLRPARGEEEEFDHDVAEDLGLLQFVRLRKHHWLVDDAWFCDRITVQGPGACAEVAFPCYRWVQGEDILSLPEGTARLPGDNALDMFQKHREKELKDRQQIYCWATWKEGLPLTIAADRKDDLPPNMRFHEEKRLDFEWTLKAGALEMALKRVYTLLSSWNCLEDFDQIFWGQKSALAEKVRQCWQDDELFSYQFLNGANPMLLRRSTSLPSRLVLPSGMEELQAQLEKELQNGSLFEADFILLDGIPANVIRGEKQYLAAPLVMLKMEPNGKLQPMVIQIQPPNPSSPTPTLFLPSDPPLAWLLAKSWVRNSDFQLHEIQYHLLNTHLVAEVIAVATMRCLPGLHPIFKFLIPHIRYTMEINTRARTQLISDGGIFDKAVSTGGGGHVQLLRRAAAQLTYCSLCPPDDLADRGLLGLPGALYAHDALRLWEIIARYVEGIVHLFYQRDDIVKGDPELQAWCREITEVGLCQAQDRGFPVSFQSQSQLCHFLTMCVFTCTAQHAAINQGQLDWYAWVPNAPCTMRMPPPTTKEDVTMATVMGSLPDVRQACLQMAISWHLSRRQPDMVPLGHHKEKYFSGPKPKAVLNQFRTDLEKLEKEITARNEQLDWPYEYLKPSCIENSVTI
For control experiments, 2 mL of substrate buffer (10 uM arachidonic acid / 25 mM HEPES / 0.01% (v/v) Triton X-100, pH 8.0) was aliquoted in a cuvette with a magnetic stir bar. After equilibrium was ensured, an aliquot of inhibitor solvent was added (DMSO), and equilibrium was once again assured. The reaction was started by adding enzyme to the cuvette and the reaction was followed until completed. The inhibition experiments were performed as above, except the actual inhibitory compound was added instead of vehicle. To achieve an IC50, typically 5 concentrations of the inhibitor were studied. If the inhibitor concentration was constant, then five different reaction volumes were used. Step \ Parameter \ Value \ Description 1; UV-Vis; 234 nm; Equilibration 2; Reagent; 2 mL; Substrate buffer 3; UV-Vis; 234 nm; Equilibration 4; Reagent; varies; Compound 5; UV-Vis; 234 nm; Equilibration 6; Reagent; 50-200 nM; Enzyme 12-hLO 7; UV-Vis; 234 nm; Enzymatic reaction Step \ Notes 1; Blank cuvette to air. 2; 10 uM AA, 25 mM HEPES, 0.01% Triton X-100, pH 8. 3; No change in absorbance ensured. 4; Compound vehicle or compound in various concentrations depending on potency. 5; No change in absorbance ensured. 6; Enzyme concentration to achieve reaction rate between 0.02 and 0.04 AU/s. 7; Enzymatic reaction visualized until completion.
`Cc1cc(C)c2cc(CN(Cc3nnnn3C3CCCCC3)CC3CCCO3)c(=O)[nH]c2c1` (stereo not given): the result was inactive.

Turning to `Oc1ccc(CN2CCCc3ccccc32)c2cccnc12`, the Potency is 43.6 µM (active).

Regarding `Cc1oc2c(O)c(O)ccc2c(=O)c1-c1cnn(-c2ccccc2)c1`, the outcome was inactive.

For the compound `N#CC1=C(N)Oc2n[nH]c(-c3cccs3)c2C1C1CCCCC1` (stereo not given), the compound was classed as inactive.

As for `CC1=NN(c2ccc(Cl)cc2)C(=O)C1C(c1ccccc1O)c1c(C)[nH]n(-c2ccc(Cl)cc2)c1=O` (stereo not given), the compound was classed as inactive.

For the compound `CCc1ccc(S(=O)(=O)/N=C2/C=C(Sc3ncn[nH]3)C(=O)c3ccccc32)cc1`, the result was inactive.

As to `Oc1ccccc1-c1cc(-c2ccccc2Cl)[nH]n1`, the result was inactive.

For `Cc1nc(N)sc1-c1csc(N(C)c2ccc(O)cc2)n1`, the compound was classed as inactive.

For the compound `Cc1ccc(C(=O)Nc2nnc(-c3ccco3)o2)cc1C`, the compound was classed as inactive.

`CCc1cc(-c2[nH]ncc2-c2ccc3c(c2)OCO3)c(O)cc1O`: the result was inactive.

Regarding `CCCOC(=O)c1ccc(Oc2cn[nH]c2-c2ccc(OC)cc2O)cc1`, the compound was classed as inactive.

For the compound `O=S(=O)(Nc1ccc(O)c(Sc2nc3ccccc3s2)c1)c1ccc(Cl)cc1`, the outcome was inactive.

As to `Cc1cc(Cl)cc(Cl)c1OCC(=O)NCc1ccco1`, the compound was classed as inactive.

As to `Oc1ccc(C2=Nn3c(nnc3-c3ccco3)SC2)cc1O`, the compound was classed as inactive.

Consider `CSc1ccc(S(=O)(=O)Nc2ccc(S(=O)(=O)Nc3ccc(C)cc3)cc2)cc1`, for which the compound was classed as inactive.

As to `Cc1ccc(NC(=O)Nc2cccs2)c(Cl)c1`, the outcome was inactive.

`CSCCC(NC(=O)c1ccc(Cl)cc1)C(=O)OCC(=O)Nc1ccc(C#N)cc1` (stereo not given): the compound was called inactive.

For `CC(Oc1ccc(Cl)cc1Cl)C(=O)Nc1ccc(S(=O)(=O)Nc2cnc3ccccc3n2)cc1` (stereo not given), the outcome was inactive.

For `CCOc1ccc(-c2[nH]ncc2Oc2cccc(OC)c2)c(O)c1`, the outcome was inactive.

Take `Cc1[nH]nc(-c2ccc(O)cc2O)c1Oc1ccccc1`: the outcome was inactive.

Take `Oc1ccc(-c2csc(-c3ccccc3)n2)cc1O`: the compound was called inactive.

For `O=C(Nc1nnc(-c2ccccn2)o1)c1ccc(Br)cc1`, the compound was classed as inactive.

With `CCCOC(=O)c1ccc(Oc2c(-c3ccc(O)cc3O)n[nH]c2C)cc1`, the call was inactive.

In the case of `CC1=NN(c2ccc(Cl)cc2)C(=O)C1C(c1cccc(O)c1)c1c(C)[nH]n(-c2ccc(Cl)cc2)c1=O` (stereo not given), the compound was called inactive.

`COc1cc(CNc2ccc(O)cc2)cc(Br)c1OCc1ccccc1F`: the compound was classed as inactive.

On to `CCOC(=O)Cc1cc(=O)n(-c2nc3ccccc3s2)[nH]1`, for which the outcome was inactive.

Take `CCc1cc(-c2n[nH]c(C)c2Oc2ccc(C(C)C)cc2)c(O)cc1O`: the outcome was inactive.

For `Oc1ccccc1-c1cc(-c2ccc3c(c2)OCCO3)n[nH]1`, the compound was classed as inactive.

`Cc1ccc(S(=O)(=O)Nc2nc(C)c(NC(=O)Nc3ccc(Cl)cc3Cl)s2)cc1`: the compound was called inactive.

`O=C(Nc1nnc(C2=COCCO2)o1)c1ccc(Cl)cc1`: the compound was classed as inactive.

For `COc1ccc(-c2n[nH]c(C)c2-c2ccc(Cl)cc2)c(O)c1`, the compound was called inactive.

Regarding `COc1cccc(CNc2ccc(S(=O)(=O)Nc3nccs3)cc2)c1O`, the outcome was inactive.

`CN(C)c1nccc(N(Cc2ccccc2)Cc2ccccc2)c1C#N`: the call was inactive.

For the compound `Cc1[nH]nc(-c2ccc(O)cc2O)c1-c1ccc(Cl)cc1`, the outcome was inactive.

Take `O=C(/C=C/c1ccc(O)c(O)c1)c1ccc(S(=O)(=O)N2CCCCCC2)cc1`: the compound was called inactive.

Turning to `Cc1cccnc1NCc1ccc(O)c2ncccc12`, the Potency was 46.4 µM (active).

`Cc1ccc(C(=O)Nc2nnc(-c3ccco3)o2)cc1`: the result was inactive.

As to `O=C(NC(=S)Nc1ccccc1N1CCCC1)c1ccc([N+](=O)[O-])cc1`, the Potency was 66.7 µM (active).

`COc1ccc2nc(NC(=O)c3cccc(OCc4c(C)noc4C)c3)sc2c1`: the call was inactive.

Turning to `Cc1ccc(C(=O)/C=C/c2c[nH]c3ccccc23)cc1`, the compound was classed as inactive.
